Compound activity: PubChem BioAssay, National Center for Advancing Translational Sciences (NCATS)
BAZ2B block: qHTS Assay for Inhibitors of BAZ2B | Bromodomain adjacent to zinc finger domain protein 2B (Homo sapiens), Q9UIF8 | AlphaScreen BAZ2B-H3K14Ac peptide displacement | Potency, µM (highest dose often 114 µM), for inactives: at the highest dose activity change, negative = inhibition, usual class: inhibitors | 4.4% of 360,000 active | AID 504333, 2011; also: % is scaled to controls: 0 for no effect and ±100 for the full control effect; nearly all actives have a fitted effect of over 60% in size
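Multi-concentration screen (max 110 uM) measuring displacement of acetylated histone H3 peptide from BAZ2B by AlphaScreen, using 50 nM protein, 50 nM peptide and 10 ug/mL streptavidin donor plus Ni-chelate acceptor beads.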
TDP1 inh: qHTS Assay for Inhibitors of Tyrosyl-DNA Phosphodiesterase (TDP1); Tyrosyl-DNA phosphodiesterase 1 (Homo sapiens), Q9NUW8; recombinant TDP1, AlphaScreen DNA substrate cleavage; Potency, µM (doses to about 130 µM), for inactives: at the highest dose activity change, negative = inhibition, hits mostly inhibitors; 0.28% of 350,000 active; also: % is scaled to controls: 0 for no effect and ±100 for the full control effect; nearly all actives have a fitted effect of over 40% in size
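Signal: AlphaScreen proximity between streptavidin donor and anti-FITC acceptor beads on intact substrate. Reaction: Tdp1 1 nM, substrate 15 nM final, 5 min RT after 15 min compound preincubation.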
JMJD2A Tudor: qHTS Assay for Inhibitors of JMJD2A-Tudor Domain; Lysine-specific demethylase 4A (Homo sapiens), O75164; AlphaScreen JMJD2A-Tudor / H3K4me3 peptide binding; Potency, µM (titrated, usually from 114 µM), for the others: at the highest dose activity change, negative = inhibition, most hits filed as inhibitors; 4.4% of 390,000 active; AID 504339, 2011; also: % is scaled to controls: 0 for no effect and ±100 for the full control effect; nearly all actives have a fitted effect of over 50% in size
HP1b chromo inh: HTS for Inhibitors of HP1-beta Chromodomain Interactions with Methylated Histone Tails; AlphaScreen HP1-beta / biotin-H3K9me3 peptide binding; 0.56% of 390,000 active; Chromobox protein homolog 1 (Homo sapiens), P83916; Potency, µM (highest dose often 114 µM), without a hit: at the highest dose activity change, negative = inhibition, most hits filed as inhibitors; AID 540317, 2011; also: nearly all actives have a fitted effect of over 70% in size
Target sequence (P83916 whole entry, looked up): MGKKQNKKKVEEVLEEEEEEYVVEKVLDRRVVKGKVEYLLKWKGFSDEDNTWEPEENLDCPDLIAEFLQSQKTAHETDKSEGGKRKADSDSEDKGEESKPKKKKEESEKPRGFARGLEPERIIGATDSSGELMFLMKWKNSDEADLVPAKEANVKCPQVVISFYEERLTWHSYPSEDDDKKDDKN
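Compound inhibition of the preformed complex between 50 nM HP1-beta and 50 nM biotinylated H3K9me3 peptide was read by AlphaScreen. Buffer was PBS pH 7.4 with 0.01% Tween-20. Incubations ran 30 min at room temperature, with 10 ug/mL donor/acceptor beads.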
Sfp inh: qHTS Assay for Inhibitors of Bacillus subtilis Sfp phosphopantetheinyl transferase (PPTase). 3.5% of 310,000 active. 4'-phosphopantetheinyl transferase ffp (Bacillus subtilis), Q9F4F7. Potency, µM, for the others: largest response in the series, negative = inhibition, most hits filed as inhibitors. AID 1490, 2009. Biochemical Sfp PPTase activity, qHTS;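 also: the enzyme is Sfp with the accession as filed and its product quenches rhodamine fluorescence; 0% = enzyme reaction without inhibitor and -100% = no enzyme wells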
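Sfp 15 nM + cpd, 15 min RT; start w/ rhodamine-CoA 5 uM, BHQ-2-YbbR 12.5 uM (final); 50 mM Hepes pH 7.6, 10 mM MgCl2, 0.01% NP-40, 0.01% BSA; read 525/598 nm at 0 and 30 min.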
G9a block: qHTS Assay for Inhibitors of Histone Lysine Methyltransferase G9a; Histone-lysine N-methyltransferase EHMT2 (Homo sapiens), Q96KQ7; G9a H3K9 monomethylation, AlphaScreen, 2 h; Potency, µM (series often up to 102 µM), without a hit: at the highest dose activity, negative = inhibition, hits mostly inhibitors; 8.8% of 350,000 active; also: % is scaled to controls: 0 for no effect and ±100 for the full control effect; nearly all actives have a fitted effect of over 75% in size
Target sequence (Q96KQ7 913-1193 limits assumed): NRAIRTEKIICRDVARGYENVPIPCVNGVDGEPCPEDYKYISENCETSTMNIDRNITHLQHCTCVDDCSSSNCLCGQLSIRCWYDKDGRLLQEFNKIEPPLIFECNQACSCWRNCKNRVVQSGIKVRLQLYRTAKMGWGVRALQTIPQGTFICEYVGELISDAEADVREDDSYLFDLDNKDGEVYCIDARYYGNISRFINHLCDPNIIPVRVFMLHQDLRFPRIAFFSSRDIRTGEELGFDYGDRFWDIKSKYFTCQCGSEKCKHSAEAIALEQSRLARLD
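Methyltransferase reactions run at room temperature for 2 h (20 nM enzyme, 500 nM biotin-H3K9 peptide, 20 uM SAM) after a 15 min compound preincubation; product detected by AlphaScreen beads and anti-H3K9me1 antibody.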
Numbers without * were called inactive; ? = inconclusive; . = no result given; [ ] = remark or other dose. Shown are actives, neighbours in structure and some others; about 12% of the full set was active somewhere. Calls follow the shape of the dose curve; as a rule, active = well fitted curve in the direction sought with a large enough effect; inconclusive = small, poorly fitted or top-dose-only effect, or another doubt; inactive = no such curve, though single readings can be large; an effect the other way counts as inactive or inconclusive. Potency is read from the fitted curve at half-maximal effect.

SMILES	BAZ2B block	TDP1 inh	JMJD2A Tudor	HP1b chromo inh	Sfp inh	G9a block
CC1=CN2C(=N)/C(=C/c3ccc([N+](=O)[O-])o3)C(=O)N=C2S1	44.7µM*	2.6%	79.4µM*	?	35.5µM*	?
O=S(=O)(c1ccccc1)c1nc(-c2cccs2)oc1NCC1CCCO1 (stereo not given)	-5.0%	4.1%	?	23.5%	56.2µM*	31.6µM*
CC(=O)NC(CC(=O)OCC(=O)N1CCN(S(=O)(=O)c2ccc(C)cc2C)CC1)c1ccccc1 (stereo not given)	-3.8%	2.5%	-11.0%	31.0%	.	6.2%[12.7 µM]
O=C(O)CCCNc1n[nH]c(=O)[nH]c1=O	?	2.5%	-10.5%	34.8%	-11.3%	14.1µM*
O=C(COC(=O)C1CCC(=O)N1)Nc1ccccc1OC(F)F (stereo not given)	.	2.8%	-7.0%	38.8%	.	.
COc1cc2c(cc1OC)CN(S(=O)(=O)c1ccc(Cl)nc1)CC2	1.8%	8.8%	?	28.5%	.	-33.5%
O=c1oc(-c2ccc(Br)cc2)nc2ccccc12	-0.1%	.	-4.8%	57.6%	18.5%	2.4%
C#CCOCCOCCOCCNc1nc(N2CCOCC2)nc(N2CCN(C(=O)[C@H](CCCCN)n3cc([C@@H](N)CC(C)C)nn3)CC2)n1	-36.6%	5.1%	-25.7%	47.7%	24.7%	?
NS(=O)(=O)c1cnccc1Nc1cccc(F)c1	.	.	-7.6%	17.1%	.	.
Cc1occc1-c1nnc(SCC(=O)c2ccc(Cl)cc2)n1C	?	-1.0%	70.8µM*	-19.6%	-21.4%	-39.9%[12.7 µM]
Cc1ccsc1/C=C/C1=Cc2c(sc(NC(=O)CSc3n[nH]c(N)n3)c2C#N)C(C)(C)C1	?	5.1%	?	-20.3%	39.8µM*	35.5µM*
O=C(/C=C/c1ccccc1)NNC1=NS(=O)(=O)c2ccccc21	-28.4%	0.0%	?	14.8%	23.0%	?
COc1ccc(NC(=O)CC(NCc2ccccn2)C(=O)O)cc1 (stereo not given)	3.16µM*	7.1%	12.6µM*	40.1%	9.5%	7.7%
CC(NCc1ccc(S(N)(=O)=O)cc1)C(=O)N1CCc2ccccc21 (stereo not given)	-17.9%	0.6%	-14.0%	27.9%	4.0%	3.9%
N#Cc1ccc(CN2CC[C@@]3(CCCN(C(=O)c4ccncc4)C3)C2)cc1	.	.	.	.	20.0%	4.6%[12.7 µM]
O=C(NCC(=O)N1CCN(S(=O)(=O)c2cccc(F)c2)CC1)c1ccc(Br)o1	7.1%	2.8%[0.505 µM]	-14.5%	14.0%	.	3.2%
CCOC(=O)N1CCC(n2c(SCC(=O)N3CCC(C)CC3)nc3ccccc3c2=O)CC1	6.9%	1.0%	-19.8%	26.3%	79.4µM*	-7.6%[59 µM]
Cc1ccc(C)c(SCC(=O)OCC(=O)N2CC(C)OC(C)C2)c1 (stereo not given)	-4.5%	4.8%	-8.0%	16.6%	18.8%	-10.3%
CC(=O)c1cccc(NS(=O)(=O)c2ccc(N/C=C/C(=O)c3ccc(F)cc3)cc2)c1	?	-2.6%	-19.9%	16.0%	22.5%	8.91µM*
COc1ccc(Cl)cc1C(=O)NNC(=O)C1COc2ccccc2O1 (stereo not given)	-11.6%	4.9%	22.4µM*	-9.7%	10.8%	6.2%
c1ccc(Nc2nc(-c3ccncc3)cs2)cc1	4.2%	-3.7%	-11.1%	16.5%	-15.6%	?
CC(C)(C)OC(=O)NCCCCCNC(=O)c1[nH]cnc1C(=O)Nc1ccon1	56.2µM*	1.7%	-9.2%	48.4%	.	7.7%[0.501 µM]
COc1ccc2nc(NNC(=O)C3COc4ccccc4O3)sc2c1 (stereo not given)	6.8%	8.2%	-22.2%	42.0%	79.4µM*	?
C=CCn1c(C)cc(C(=O)COC(=O)c2ccc3c(c2)NC(=O)CS3)c1C	?	5.6%	?	?	56.2µM*	20µM*
C/C(=N/NS(=O)(=O)c1cc(C)ccc1C)c1c[nH]c2ccccc12	-21.1%	6.0%	-14.0%	15.7%	5.5%	?
